In PubChem BioAssay (EPA / NIEHS) one finds outcome and AC50 data, which are given here for 17 compounds.

Each structure is given as a SMILES string. Calls of active or inactive are those of the source. The calls were made as follows: active = hit-call score of the fitted dose curve at least 0.9, where 1 is the maximum; inactive = score below 0.9.

Assay [1] in a line: CEETOX_H295R_CORTISOL: CeeTox H295R High-throughput Steroidogenesis Assay for Cortisol (AID 2283438).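 Also: cortisol secreted into medium quantified by LC-MS/MS.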 Conditions: actives raise or lower the signal. Summed up: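 Human adrenocortical H295R cells (passage ≤10) received test chemicals for 48 h after forskolin priming. Secreted cortisol was measured by LC-MS/MS.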
Assay [2] in a line: CEETOX_H295R_DOC: CeeTox H295R High-throughput Steroidogenesis Assay for DOC (AID 2283439). Conditions: actives raise or lower the signal. The method, boiled down: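 Secreted DOC was quantified from H295R media by HPLC-MS/MS after 48 h chemical exposure following 48 h forskolin (10 uM) prestimulation. Values were fitted in both directions relative to DMSO, the negative control and baseline.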

Assay [3] is described as follows: CEETOX_H295R_PROG: CeeTox H295R High-throughput Steroidogenesis Assay for Progesterone (PROG) (AID 2283442).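 As to AC50: human H295R adrenal cells primed with 10 µM forskolin before dosing; progesterone secreted into medium by H295R cells measured by HPLC-MS/MS.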 As to conditions: actives raise or lower the signal. The method, boiled down: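 Adrenal H295R line, forskolin-stimulated (10 uM, 48 h) before dosing. 48 h exposure, 0.1% DMSO vehicle. Secreted progesterone by reverse-phase HPLC with ESI+ MS/MS quantification; DMSO-normalised bidirectional curve fit.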

Assay [4] can be described thus: CEETOX_H295R_ESTRADIOL: CeeTox H295R High-throughput Steroidogenesis Assay for Estradiol (AID 2283440).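 Also: estradiol secreted into medium quantified by LC-MS/MS after dansyl derivatisation.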 Conditions: actives raise or lower the signal. Summed up:
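Following OECD 456 with minor changes, H295R cells received 10 uM forskolin for 48 h and then test chemical for 48 h. Hormone output was read by HPLC-MS/MS, with cytotoxic concentrations diluted until MTT viability reached ≥70%.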

Assay [5] in a line: CEETOX_H295R_ESTRONE: CeeTox H295R High-throughput Steroidogenesis Assay for Estrone (AID 2283441).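 Also: estrone secreted into medium measured by LC-MS/MS after dansyl derivatization.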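 As to AC50: human adrenal H295R cells prestimulated with forskolin for two days.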 Conditions: actives raise or lower the signal. The method, boiled down:
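H295R cells; 48 h forskolin (10 uM) prestimulation; 48 h compound exposure, 0.1% DMSO final. Medium estrone: MTBE extraction, dansyl derivatization, HPLC-MS/MS. Bidirectional fit vs DMSO.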

Read-out in assay [6]: Tumor necrosis factor receptor superfamily member 6 (Homo sapiens) (UniProt P25445)
Briefly: LTEA_HepaRG_FAS: Life Technologies and Expression Analysis (LTEA) Assay for Fas cell surface death receptor (FAS) using HepaRG (AID 2283447). Conditions: mRNA level, 48 h; actives raise or lower the signal. Summed up: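 Differentiated HepaRG cells in serum-free induction medium were exposed 48 h to 8 half-log concentrations up to 100 uM in 0.5% DMSO, in duplicate. FAS mRNA was measured by qRT-PCR normalised to ACTB, GAPDH and POLR2A; bidirectional fit versus DMSO.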

Read-out in assay [7]: Fatty acid synthase (Homo sapiens) (UniProt P49327)
Description: LTEA_HepaRG_FASN: Life Technologies and Expression Analysis (LTEA) Assay for Fatty Acid Synthase (FASN) using HepaRG (AID 2283448). Conditions: mRNA level, 48 h; actives raise or lower the signal. Summed up: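 Transcript-level assay: HepaRG liver cells are treated for 48 h across an eight-point range topping at 100 uM, and FASN mRNA, normalized to three housekeeping genes, is compared with DMSO controls in both directions.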

Read-out in assay [8]: Cyclin D2 (CCND2), CCND2 (gene 894)
Description: LTEA_HepaRG_CCND2: Life Technologies and Expression Analysis (LTEA) Assay for Cyclin D2 (CCND2) using HepaRG (AID 2283449).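 Also: CCND2 transcript measured by TaqMan qRT-PCR and normalised to three housekeeping genes.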 As to conditions: mRNA level, 48 h; actives raise or lower the signal. The method, boiled down:
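Chemicals in 0.5% DMSO, eight half-log concentrations from 100 uM top, were applied in duplicate for 48 h to human HepaRG cells in serum-free induction medium. CCND2 mRNA by TaqMan qRT-PCR, normalised to ACTB/GAPDH/POLR2A; bidirectional fit versus DMSO.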

Read-out in assay [9]: Cyclin Dependent Kinase Inhibitor 1A (CDKN1A), CDKN1A (gene 1026)
Description: LTEA_HepaRG_CDKN1A: Life Technologies and Expression Analysis (LTEA) Assay for Cyclin Dependent Kinase Inhibitor 1A (CDKN1A) using HepaRG (AID 2283450). As to conditions: mRNA level, 48 h; actives raise or lower the signal. The method, boiled down:
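Cryopreserved HepaRG cells were plated and cultured 48 h, then switched to serum-free induction medium. Chemicals (eight half-log concentrations, top 100 uM, 0.5% DMSO) were applied for 48 h. Lysates underwent qRT-PCR for CDKN1A with housekeeping normalization.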

Read-out in assay [10]: Cyclin D1 (CCND1), CCND1 (gene 595)
Briefly: LTEA_HepaRG_CCND1: Life Technologies and Expression Analysis (LTEA) Assay for Cyclin D1 (CCND1) using HepaRG (AID 2283451). Conditions: mRNA level, 48 h; actives raise or lower the signal. Here is the method: LTEA_HepaRG is a cell based, multiplexed-readout assay that uses HepaRG, a human liver cell line, with measurements taken at 48 hours after chemical dosing on a 96-well plate.LTEA_HepaRG_CCND1 is one of 102 assay component(s) measured in the LTEA HepaRG cell culture assay. It is a marker of Cell proliferation, survival, death.Data from the assay component LTEA_HepaRG_CCND1 was analyzed into 1 endpoint. This assay endpoint, LTEA_HepaRG_CCND1, was analyzed with bidirectional fitting relative to DMSO as the negative control and baseline of activity. Using a type of inducible reporter, measures of mRNA induction for gain or loss-of-signal activity can be used to understand regulation of transcription factor activity. To generalize the intended target to other relatable targets, this assay endpoint is annotated to the cell cycle intended target family, where the subfamily is Cell proliferation, survival, death.
A total of 1060 chemcials from the ToxCast library were tested in eight-point concentration-response experiments. […] Fluidigm's 96.96 Dynamic ArrayTM (Fluidigm, Amsterdam, the Netherlands) technology was used for gene expression analyses by quantitative reverse transcription polymerase chain reaction (qRT-PCR, performed by Quintiles/Expression Analysis, Durham, NC)89. […]

Fatty acid synthase (Homo sapiens), sequence (P49327 whole entry, looked up): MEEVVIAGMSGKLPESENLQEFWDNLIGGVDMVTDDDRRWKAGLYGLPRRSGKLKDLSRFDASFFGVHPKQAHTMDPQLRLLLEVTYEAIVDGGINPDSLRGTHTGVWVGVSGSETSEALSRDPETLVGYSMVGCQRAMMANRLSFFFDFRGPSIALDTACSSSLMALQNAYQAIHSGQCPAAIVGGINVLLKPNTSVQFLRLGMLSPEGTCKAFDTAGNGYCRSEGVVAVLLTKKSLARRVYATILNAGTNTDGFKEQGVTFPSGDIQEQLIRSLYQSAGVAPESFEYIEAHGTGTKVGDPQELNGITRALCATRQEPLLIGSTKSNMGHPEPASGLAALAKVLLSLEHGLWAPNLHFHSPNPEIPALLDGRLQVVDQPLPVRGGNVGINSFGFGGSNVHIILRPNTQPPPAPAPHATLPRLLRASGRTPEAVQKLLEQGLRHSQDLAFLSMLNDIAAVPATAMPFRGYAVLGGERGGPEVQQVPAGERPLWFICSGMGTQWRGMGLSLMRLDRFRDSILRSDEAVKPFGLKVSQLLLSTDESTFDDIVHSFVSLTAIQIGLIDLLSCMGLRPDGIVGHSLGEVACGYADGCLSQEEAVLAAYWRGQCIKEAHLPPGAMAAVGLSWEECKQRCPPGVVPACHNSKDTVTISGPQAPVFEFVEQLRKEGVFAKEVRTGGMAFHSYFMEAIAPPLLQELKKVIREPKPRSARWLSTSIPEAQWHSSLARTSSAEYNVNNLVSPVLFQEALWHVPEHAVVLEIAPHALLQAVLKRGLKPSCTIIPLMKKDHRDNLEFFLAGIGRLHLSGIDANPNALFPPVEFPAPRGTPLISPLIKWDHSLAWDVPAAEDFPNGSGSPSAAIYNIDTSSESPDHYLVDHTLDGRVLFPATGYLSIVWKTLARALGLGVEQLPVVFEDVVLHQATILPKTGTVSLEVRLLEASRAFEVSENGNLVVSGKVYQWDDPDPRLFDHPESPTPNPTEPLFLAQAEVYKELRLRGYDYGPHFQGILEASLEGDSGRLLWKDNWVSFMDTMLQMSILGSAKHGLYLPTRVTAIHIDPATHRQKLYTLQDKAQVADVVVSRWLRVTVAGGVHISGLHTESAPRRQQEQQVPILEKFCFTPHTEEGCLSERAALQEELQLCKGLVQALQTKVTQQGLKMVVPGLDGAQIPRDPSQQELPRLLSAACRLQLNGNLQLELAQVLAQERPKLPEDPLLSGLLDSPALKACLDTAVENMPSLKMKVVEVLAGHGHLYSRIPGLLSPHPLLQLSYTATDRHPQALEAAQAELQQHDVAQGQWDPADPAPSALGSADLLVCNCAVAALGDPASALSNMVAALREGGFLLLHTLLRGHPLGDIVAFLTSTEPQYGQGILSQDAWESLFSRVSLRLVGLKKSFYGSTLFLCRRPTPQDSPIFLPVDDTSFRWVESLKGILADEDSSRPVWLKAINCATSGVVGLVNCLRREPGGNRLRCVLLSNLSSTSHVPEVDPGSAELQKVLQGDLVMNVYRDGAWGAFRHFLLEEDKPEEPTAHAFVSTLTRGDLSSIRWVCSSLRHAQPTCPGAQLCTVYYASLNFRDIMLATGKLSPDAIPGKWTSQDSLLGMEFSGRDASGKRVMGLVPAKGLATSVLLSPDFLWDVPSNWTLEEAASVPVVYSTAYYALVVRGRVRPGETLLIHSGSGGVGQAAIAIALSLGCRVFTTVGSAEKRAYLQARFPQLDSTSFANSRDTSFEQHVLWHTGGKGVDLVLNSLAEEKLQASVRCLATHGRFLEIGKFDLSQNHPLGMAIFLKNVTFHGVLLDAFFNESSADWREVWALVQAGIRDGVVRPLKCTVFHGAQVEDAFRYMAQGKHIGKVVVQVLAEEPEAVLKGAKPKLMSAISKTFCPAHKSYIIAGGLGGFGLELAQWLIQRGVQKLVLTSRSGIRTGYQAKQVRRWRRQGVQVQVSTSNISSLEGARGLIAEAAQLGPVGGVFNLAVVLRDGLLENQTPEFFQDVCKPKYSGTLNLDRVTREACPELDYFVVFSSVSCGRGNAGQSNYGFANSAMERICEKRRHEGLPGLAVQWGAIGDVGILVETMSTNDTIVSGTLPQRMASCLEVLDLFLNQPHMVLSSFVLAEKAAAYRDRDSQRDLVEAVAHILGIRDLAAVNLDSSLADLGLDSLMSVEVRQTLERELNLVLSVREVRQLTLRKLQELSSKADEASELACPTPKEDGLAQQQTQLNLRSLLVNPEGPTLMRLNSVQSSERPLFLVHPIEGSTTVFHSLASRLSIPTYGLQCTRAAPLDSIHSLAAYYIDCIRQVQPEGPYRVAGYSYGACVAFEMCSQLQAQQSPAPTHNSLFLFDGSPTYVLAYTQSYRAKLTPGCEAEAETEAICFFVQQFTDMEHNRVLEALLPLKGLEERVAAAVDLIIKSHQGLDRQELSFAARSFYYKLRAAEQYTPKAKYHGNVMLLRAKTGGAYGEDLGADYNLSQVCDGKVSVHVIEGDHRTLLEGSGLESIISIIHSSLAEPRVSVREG

The term AC50 denotes the concentration giving half of the maximal activity seen. Take `O=c1cc(-c2ccccc2)oc2cc(O)cc(O)c12`: the result in assay [1] was inactive. In addition, the values for the concentration at half-maximal activity (AC50) in [2] and in assay [3] were 12.2 µM (active) and 16.1 µM (active), respectively.
As for `C=CC(C)(C)O`, the call in [1], in assay [2], in assay [4], in [5] and in [3] was inactive.
Regarding `CC(C)c1cccc(O)c1`, the result in assay [1], in [2], in [4], in assay [5] and in [3] was inactive.
Take `Cc1cccc(C)c1C`: the compound was classed as inactive in assay [1], in [2] and in assay [3].
With `O=C(O)C[C@H](O)C[C@H](O)/C=C/c1c(C2CC2)nc2ccccc2c1-c1ccc(F)cc1`, the result in assay [1] was inactive. The AC50 in [2] is 0.0331 µM (active); in assay [3] it was 0.0233 µM (active).
As to `O=C(O)c1ccc([N+](=O)[O-])cc1`, the compound was classed as inactive in [1], in assay [2], in assay [3], in [6], in assay [7] and in [8]. Moreover, the outcome in assay [9] and in [10] was inactive.
Regarding `C#C[C@]1(O)CC[C@H]2[C@@H]3CCC4=Cc5oncc5C[C@]4(C)[C@H]3CC[C@@]21C`, the half-maximal activity concentration (AC50) in assay [1] is 3.34 µM (active); in assay [4], 5.57 µM (active); in assay [5], 3.42 µM (active); in [3] it was 0.225 µM (active). Further, the call in assay [2] was inactive.
As to `CC1(C)[C@H](C(=O)OCc2cccc(Oc3ccccc3)c2)[C@@H]1C=C(Cl)Cl`, the compound was classed as inactive in assay [1], in assay [2] and in assay [3].
On to `NC(=O)Nc1ccc(Cl)cc1`, for which the call in [1], in assay [2], in [4], in assay [5] and in assay [3] was inactive.
For `COc1cc2ncnc(Nc3cccc(Cl)c3)c2cc1OC`, the call in assay [1], in [4], in [5] and in assay [3] was inactive. For the same compound, the AC50 in assay [2] was 0.496 µM (active).
Regarding `Nc1cc([N+](=O)[O-])ccc1Cl`, the call in assay [1], in [2] and in assay [3] was inactive.
As to `CSc1nc(NC2CC2)nc(NC(C)(C)C)n1`, the outcome in [3] was inactive.
Consider `C=CCOc1nc(OCC=C)nc(OCC=C)n1`, for which the AC50 in assay [1] is 29.3 µM (active); in assay [3] it was 50 µM (active). Further, the compound was called inactive in assay [2].
Regarding `Nc1ccc(F)c([N+](=O)[O-])c1`, the compound was classed as inactive in [1], in assay [2], in [4] and in [5]. Further, the half-maximal activity concentration (AC50) in assay [3] was 50 µM (active).
Turning to `Cc1ccc2n[nH]nc2c1`, the outcome in assay [1], in assay [2], in assay [4], in assay [5] and in assay [3] was inactive.
For the compound `c1ccc(CCCc2ccccn2)cc1`, the outcome in assay [4] and in assay [5] was inactive. Moreover, the AC50 in assay [3] was 50 µM (active).
As for `CC1COc2ccccc2N1C(=O)C(Cl)Cl` (stereo not given), the AC50 in [1] was 32.3 µM (active); in [2], 10.4 µM (active). Besides, the call in assay [4], in [5] and in assay [3] was inactive.
